This passage reports growth results from PubChem BioAssay (NCI).

Some test systems named below: NCI-H23 lung; NCI-H226 lung; NCI-H322M lung; HOP-62 NSCLC; NCI-H460 lung; HOP-92 NSCLC; NCI-H522 lung; A549/ATCC NSCLC; 786-0 renal; COLO 205 colon; DU-145 prostate; K-562 leukemia; MALME-3M melanoma; MDA-MB-231 breast; RXF 393 renal; SF-268 CNS; SF-295 CNS; SF-539 CNS; UACC-257 melanoma; M14 melanoma.
Common to all, as to assay: NCI-60 one-dose screen, 48 h (100 = growth as untreated, 0 = no growth, -100 = all killed)
Common to all, as to settings: 10 µM

The structures appear in SMILES notation. About 83,000 compounds went through this panel and 20% of them were active in at least one assay; those are over-represented in the sample as a whole.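 Step 1: grow cells in 96-well plates. Step 2: add test compound at a single concentration. Step 3: incubate 48 h. Step 4: record percent growth.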 Unmarked numbers belong to inactive results. Active and inactive are the calls of the source. How the source made its calls: active means growth percent below 10; inactive means the rest.

`C=C1CCC2C3(C)COC(c4cc(F)cc(F)c4)OC3CCC2(C)C1C/C=C1/C(=O)OCC1O` (stereo not given): the growth in the experiment on NCI-H23 lung is -39.2% (active); in the experiment on NCI-H226 lung it was -20.9% (active); in the experiment on NCI-H322M lung, 24.5%; in the experiment on HOP-62 NSCLC, -64.1% (active); in the experiment with NCI-H460 lung, 13.1%; in the experiment with HOP-92 NSCLC, -52.4% (active). Also, the growth with NCI-H522 lung is -79.8% (active); in the experiment on A549/ATCC NSCLC, 4.7% (active); with 786-0 renal it was -90.5% (active); with COLO 205 colon, -68% (active); in the experiment on DU-145 prostate, -52.9% (active); in the experiment on K-562 leukemia, 12.7%. Also, the growth with MALME-3M melanoma is -78.8% (active); in the experiment on MDA-MB-231 breast, -63.7% (active); in the experiment on RXF 393 renal it was -73.7% (active); in the experiment on SF-268 CNS, 36.7%; with SF-295 CNS, -82.7% (active); in the experiment with SF-539 CNS it was -90.9% (active). The growth was -85.4% (active) in the experiment with UACC-257 melanoma and -64.6% (active) in the experiment on M14 melanoma.

With `O=C(CN1CCN(c2ncnc3c2cnn3-c2ccccc2)CC1)Nc1nncs1`, the growth with NCI-H23 lung was -55.1% (active); in the experiment with NCI-H226 lung, 43.9%; with NCI-H322M lung, 84.8%; in the experiment with HOP-62 NSCLC it was -52.7% (active); with NCI-H460 lung it was -22.1% (active); in the experiment with HOP-92 NSCLC it was -70.9% (active). For the same molecule, the growth with NCI-H522 lung was -79.3% (active); in the experiment with A549/ATCC NSCLC, -32.5% (active); in the experiment on 786-0 renal, -80.9% (active); with COLO 205 colon, -50.2% (active); with DU-145 prostate, -96.1% (active); with K-562 leukemia, 10.6%. Besides, the growth was -67.3% (active) with MALME-3M melanoma; 29.7% in the experiment with MDA-MB-231 breast; -71.3% (active) in the experiment with RXF 393 renal; -34.4% (active) in the experiment with SF-268 CNS; -31.4% (active) in the experiment with SF-295 CNS; -88.2% (active) in the experiment with SF-539 CNS. Further, the growth is 54.3% in the experiment on UACC-257 melanoma and 4.82% (active) with M14 melanoma.

In the case of `C=C1CCC2C3(C)COC(c4c(F)cccc4F)OC3CCC2(C)C1C/C=C1/C(=O)OCC1O` (stereo not given), the growth is -46.8% (active) with NCI-H23 lung; -11.2% (active) in the experiment with NCI-H226 lung; 37.5% in the experiment with NCI-H322M lung; -13.7% (active) with HOP-62 NSCLC; -22.3% (active) in the experiment with NCI-H460 lung; 4.64% (active) in the experiment on HOP-92 NSCLC. Also, the growth was -67.7% (active) with NCI-H522 lung; 10.1% with A549/ATCC NSCLC; -77.6% (active) in the experiment on 786-0 renal; -35.8% (active) in the experiment on COLO 205 colon; -60.3% (active) in the experiment on DU-145 prostate; 13.4% in the experiment on K-562 leukemia. Also, the growth in the experiment with MALME-3M melanoma was -62.7% (active); with MDA-MB-231 breast it was -33.4% (active); with RXF 393 renal, -72.8% (active); with SF-268 CNS it was 65.2%; with SF-295 CNS, -21% (active); in the experiment with SF-539 CNS it was -92.2% (active). Further, the growth was -46.8% (active) in the experiment on UACC-257 melanoma and -23.7% (active) in the experiment with M14 melanoma.

`O=C(c1ccc(O)cc1)C1[C@H](c2ccccc2Br)[C@@H](c2ccccc2)NC12C(=O)Nc1ccc(Br)cc12` (stereo not given in full): the growth with NCI-H23 lung is 46.4%; in the experiment on NCI-H226 lung it was 36.5%; with NCI-H322M lung, 55.6%; in the experiment with HOP-62 NSCLC it was 53.2%; in the experiment with NCI-H460 lung, 31.1%; with HOP-92 NSCLC, 53.3%. The growth is 0.143% (active) in the experiment with NCI-H522 lung; 34.4% with A549/ATCC NSCLC; 47.8% with 786-0 renal; 29.7% in the experiment on COLO 205 colon; 70.2% with DU-145 prostate; 29.9% in the experiment with K-562 leukemia. Further, the growth in the experiment on MALME-3M melanoma was 78.7%; in the experiment with MDA-MB-231 breast it was 46.3%; in the experiment on RXF 393 renal it was 55.3%; with SF-268 CNS it was 40%; with SF-295 CNS, 26.6%; in the experiment on SF-539 CNS, 49.1%. In addition, the growth in the experiment with UACC-257 melanoma was 65.4%; with M14 melanoma, 54.6%.

Consider `COc1cccc(-c2ccc(/C=N/NC(=O)c3[nH]c4ccc(Br)cc4c3-c3ccccc3)o2)c1`, for which the growth is 22.4% in the experiment on NCI-H23 lung; 31.4% in the experiment on NCI-H226 lung; 45.7% in the experiment with NCI-H322M lung; 12.8% in the experiment with HOP-62 NSCLC; 4.13% (active) with NCI-H460 lung; 54.4% with HOP-92 NSCLC. Besides, the growth in the experiment with NCI-H522 lung was -42.8% (active); in the experiment with A549/ATCC NSCLC, 19.6%; in the experiment on 786-0 renal it was 9.39% (active); in the experiment on COLO 205 colon it was -40.6% (active); with DU-145 prostate, 25.9%; in the experiment on K-562 leukemia it was 3.8% (active). Besides, the growth in the experiment on MALME-3M melanoma is 47.5%; in the experiment on MDA-MB-231 breast it was 23.6%; in the experiment with RXF 393 renal it was 26.1%; in the experiment with SF-268 CNS it was 33.5%; in the experiment on SF-295 CNS, -14.6% (active); in the experiment on SF-539 CNS, -67.7% (active). The growth was 36.9% with UACC-257 melanoma and 16.7% in the experiment on M14 melanoma.

`COc1cccc(COc2ccc(/C=C3\Oc4cc(O)ccc4C3=O)cc2)c1`: the growth in the experiment with NCI-H23 lung is 46.7%; in the experiment on NCI-H226 lung, 51.3%; in the experiment with NCI-H322M lung it was 89.4%; in the experiment with HOP-62 NSCLC, 17.6%; with NCI-H460 lung, 27.4%; in the experiment on HOP-92 NSCLC, 16.3%. In addition, the growth in the experiment with NCI-H522 lung was 35.9%; in the experiment with A549/ATCC NSCLC, 71.4%; in the experiment on 786-0 renal it was -58% (active); with COLO 205 colon, 113%; in the experiment on DU-145 prostate it was 31.8%; in the experiment on K-562 leukemia, 49.4%. Also, the growth with MALME-3M melanoma was 14.3%; in the experiment on MDA-MB-231 breast, 28.6%; with RXF 393 renal, -19.3% (active); with SF-268 CNS, 17.2%; with SF-295 CNS it was 9.41% (active); in the experiment on SF-539 CNS it was 30%. For the same molecule, the growth with UACC-257 melanoma is 70.6%; in the experiment with M14 melanoma, 35.9%.

With `CC(=O)Nc1ccc(-n2cnc3cc(-c4ccc(O)cc4)ccc32)cc1C`, the growth was 47.6% in the experiment on NCI-H23 lung; 57% in the experiment on NCI-H226 lung; 74.9% in the experiment with NCI-H322M lung; 63.5% in the experiment on HOP-62 NSCLC; 36.4% in the experiment with NCI-H460 lung; 67.2% with HOP-92 NSCLC. Moreover, the growth with NCI-H522 lung was -29.1% (active); in the experiment with A549/ATCC NSCLC, 47.5%; in the experiment with 786-0 renal it was 55.7%; with COLO 205 colon, 93.9%; in the experiment on DU-145 prostate, 60.8%; with K-562 leukemia it was 41.2%. For the same molecule, the growth in the experiment with MALME-3M melanoma is 58.9%; in the experiment on MDA-MB-231 breast it was 49.3%; in the experiment on RXF 393 renal, 43.4%; in the experiment with SF-268 CNS, 53.1%; in the experiment on SF-295 CNS, 52.8%; in the experiment on SF-539 CNS it was 41.5%. Also, the growth with UACC-257 melanoma was 61.2%; in the experiment on M14 melanoma, 42.3%.

With `O=C(O)CCCCCCCCCCN1C(=O)/C(=C/c2cnc(-c3ccc(Cl)cc3)s2)SC1=S`, the growth with NCI-H23 lung is 11.8%; with NCI-H226 lung it was 34.8%; in the experiment on NCI-H322M lung it was 5.41% (active); in the experiment on HOP-62 NSCLC it was 36.3%; in the experiment on NCI-H460 lung, 4.44% (active); with HOP-92 NSCLC, -40.9% (active). The growth was -16% (active) with NCI-H522 lung; -19.6% (active) in the experiment with A549/ATCC NSCLC; 28.1% in the experiment with 786-0 renal; 139% in the experiment with COLO 205 colon; 13.2% in the experiment on DU-145 prostate; 22.1% in the experiment with K-562 leukemia. Further, the growth in the experiment with MALME-3M melanoma was 80.6%; with MDA-MB-231 breast, 48.9%; with RXF 393 renal, 77.4%; in the experiment with SF-268 CNS it was 49.4%; in the experiment on SF-295 CNS, 8.83% (active); in the experiment on SF-539 CNS it was 36.4%. Moreover, the growth with UACC-257 melanoma was 87.6%; in the experiment with M14 melanoma, 16.5%.
